# Source: PubChem BioAssay (National Center for Advancing Translational Sciences (NCATS))
# HP1b binding inh: HP1-beta chromodomain-methylated histone interaction inhibition; AlphaScreen HP1-beta / biotin-H3K9me3 peptide binding; AID 540317; P83916; 390,000 tested, 0.56% active; Potency, µM (highest dose often 114 µM), for inactives: at the highest dose activity change, negative = inhibition, usual class: inhibitors; also: nearly all actives have a fitted effect of over 70% in size
# Target sequence (P83916 whole entry, looked up): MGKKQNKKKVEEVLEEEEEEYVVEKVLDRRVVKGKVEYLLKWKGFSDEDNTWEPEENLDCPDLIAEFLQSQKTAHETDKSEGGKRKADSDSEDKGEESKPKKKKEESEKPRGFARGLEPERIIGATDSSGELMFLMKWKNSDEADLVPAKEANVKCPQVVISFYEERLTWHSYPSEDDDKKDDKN
#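 HP1-beta protein (50 nM final) preincubated 30 min at room temperature with biotinylated H3(1-18)K9me3 peptide (50 nM) in PBS pH 7.4, 0.01% Tween-20, then compound added for 30 min. AlphaScreen streptavidin donor/nickel chelate acceptor beads (10 ug/mL final), 30 min dark, luminescence read.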
# G9a inh: inhibitors of human histone lysine methyltransferase G9a; Q96KQ7; G9a H3K9 monomethylation, AlphaScreen, 2 h; Potency, µM (highest dose often 102 µM), for the others: at the highest dose activity, negative = inhibition, hits mostly inhibitors; 350,000 tested, 8.8% active; AID 504332; also: % is scaled to controls: 0 for no effect and ±100 for the full control effect; nearly all actives have a fitted effect of over 75% in size
# Target sequence (Q96KQ7 913-1193 limits assumed): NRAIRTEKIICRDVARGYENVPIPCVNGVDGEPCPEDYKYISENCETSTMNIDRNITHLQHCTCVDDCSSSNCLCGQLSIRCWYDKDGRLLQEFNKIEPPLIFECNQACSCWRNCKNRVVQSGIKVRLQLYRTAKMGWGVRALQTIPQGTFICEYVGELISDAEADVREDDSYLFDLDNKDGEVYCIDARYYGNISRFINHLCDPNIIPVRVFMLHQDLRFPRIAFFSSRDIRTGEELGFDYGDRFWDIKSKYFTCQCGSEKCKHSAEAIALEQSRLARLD
#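 Quantitative HTS format: methyltransferase activity on a biotin-tagged H3K9 peptide is measured by AlphaScreen, using a rabbit anti-monomethyl-H3K9 antibody with streptavidin donor and anti-IgG acceptor beads. Final levels are 20 nM enzyme, 500 nM peptide, 20 uM SAM; 2 h RT.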
# JMJD2A Tudor inh: JMJD2A Tudor domain (human) inhibition; AlphaScreen JMJD2A-Tudor / H3K4me3 peptide binding; Potency, µM (series often up to 114 µM), for inactives: at the top dose activity change, negative = inhibition, hits mostly inhibitors; 390,000 tested, 4.4% active; AID 504339; also: % is scaled to controls: 0 for no effect and ±100 for the full control effect; nearly all actives have a fitted effect of over 50% in size
# L3MBTL1 block: inhibitors of human L3MBTL1; Potency, µM (highest dose often 57.1 µM), without a hit: top-dose activity, negative = inhibition, usual class: inhibitors; 230,000 tested, 0.66% active; Q9Y468; AID 485360; AlphaScreen L3MBTL1–H3K9me1 peptide binding; also: % is scaled to controls: 0 for no effect and ±100 for the full control effect; nearly all actives have a fitted effect of over 60% in size
#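 L3MBTL1 50 nM + b-AHA-H3(1-15)K9me1 75 nM, 30 min RT; compound added, 30 min RT; streptavidin donor/Ni-chelate acceptor beads 10 ug/mL each final, 30 min RT dark; AlphaScreen read.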
# BAZ2B inh: inhibitors of human BAZ2B bromodomain | Potency, µM (series often up to 114 µM), for inactives: at the highest dose activity change, negative = inhibition, actives largely listed as inhibitors | AlphaScreen BAZ2B-H3K14Ac peptide displacement | 360,000 tested, 4.4% active; also: % is scaled to controls: 0 for no effect and ±100 for the full control effect; nearly all actives have a fitted effect of over 60% in size
#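 Inhibition is scored as reduced AlphaScreen emission. The BAZ2B/b-H3(5-23)K14Ac complex (50 nM each) in PBS pH 7.4, 0.01% Tween-20 meets compound (up to 110 uM) for 30 min at RT before bead addition.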
# Active calls of the source: *; ? = inconclusive; · = not tested or not shown; [ ] = another dose, or the depositor's remark. Most compounds without a hit are left out; they make up all but 11% or so of the library. Calls follow the shape of the dose curve; as a rule, active = well fitted inhibition curve with a large enough effect; inconclusive = small, poorly fitted or top-dose-only effect; inactive = no such curve, though single readings can be large or run the other way. Potency is read from the fitted curve at half-maximal effect.
SMILES,HP1b binding inh,G9a inh,JMJD2A Tudor inh,L3MBTL1 block,BAZ2B inh
COC(=O)c1sc2cccc(F)c2c1S(=O)(=O)NCc1ccc(F)cc1,2%,-3%[59 µM],-25%,·,-18%
CCOCCCn1c(SCC(=O)Nc2ccccc2Cl)nc2c(oc3ccccc32)c1=O,27%,2%[59 µM],0%,·,4%
Cc1ccccc1NC(=O)Cn1c(=O)n(CCCC(=O)NCc2ccc3c(c2)OCO3)c(=O)c2ccccc21,31%,5%[59 µM],1%,·,2%
COc1ccc(C)cc1NC(=O)NC1CCN(Cc2ccccc2)CC1,6%,14µM*,-25%,-8%,5%
S=C(c1ccc(-c2cccc(Cl)c2)o1)N1CCOCC1,35µM*,?,50µM*,·,45µM*
COc1cc(OC)c(N(C)C(=O)c2cn(C3CCCC3)c(=O)c3c2c2ccccc2n3C)cc1Cl,-1%,?,?,·,?
O=C(O)/C=C\C(=O)Nc1ccc(N2CCN(c3ccc(Cl)cc3)CC2)cc1,-2%,10µM*,-34%,?,?
C=CCNC(=O)COc1cc(C)cc(C)c1C,39%,?,-14%,6%,79µM*
O=C(NCCc1cccc(F)c1)/C(=C/c1cccnc1)NC(=O)c1ccccc1,29%,8%,-15%,5%,-4%
COc1cccc(CNC(=O)CCc2c(C)c3ccc(O)c(C)c3oc2=O)c1,43%,-2%[59 µM],-4%,·,-11%
CCCN1CCC(=O)N([C@H](COc2ccccc2)c2ccccc2)CC1,23%,40µM*,-12%,0%,?
CC(NC(=O)c1cccc(Nc2nc3ccccc3n3nnnc23)c1)c1ccccc1 (centres undefined),35%,-1%[59 µM],-16%,·,24%
COc1cccc(/C=C/C(=C2/C(=O)N(c3ccccc3)N=C2C)c2ccc(C)cc2)c1OC,?,1.1µM*,?,-14%,?
O=C(OCc1ccccc1)[C@@H]1COC(c2ccc(Br)cc2)=N1,·,45%,·,·,·
CC1=C(\C=C/C(C)=C/C=C\C(C)=C\C(=O)O)C(C)(C)CCC1,·,10µM*,·,·,·
Cc1ccnc(NC(=O)c2ccccc2[N+](=O)[O-])c1,?,10µM*,-17%,-4%,10%
CCN1CCN(C(=O)c2ccc3c(c2)N(Cc2ccc(Cl)cc2)C(=O)c2ccccc2S3=O)CC1 (centres undefined),12%,-46%[59 µM],-19%,·,-21%
CCOC(=O)c1sc(NC(=O)CSc2nncn2C)nc1C,19%,4%,-3%,3%,·
CC(C)CC(=O)Nc1ccc(Nc2ccccc2)cc1,-6%,20µM*,3%[57.1 µM],-4%,?
Cn1c(=O)c2[nH]c(N=NNc3ccccc3F)nc2n(C)c1=O,20µM*,1.8µM*,7.9µM*,5%,20µM*
Cc1cccc(N(C)S(=O)(=O)c2nnc(NC(=O)C(C)Oc3ccccc3)s2)c1 (centres undefined),137%,57%[59 µM],53%,·,41%
Cc1cccc(NC(=O)Cn2c(=O)n(CC3CCC(C(=O)NCCc4ccccc4)CC3)c(=O)c3ccccc32)c1 (centres undefined),28%,11%[59 µM],0%,·,-1%
COC(=O)c1scc(-c2ccc(C)cc2)c1S(=O)(=O)N1CCN(c2ccccc2)CC1,-6%,-42%[59 µM],-29%,·,?
Oc1ccc(Br)cc1/C=N/N1CCN(Cc2ccccc2)CC1,-20%,12%[0.501 µM],?,-9%,?
COc1ccc(C)cc1S(=O)(=O)NCC(c1ccc(N(C)C)cc1)N1CCc2ccccc21 (centres undefined),?,10µM*,14µM*,·,10µM*
SMILES,HP1b binding inh,G9a inh,JMJD2A Tudor inh,L3MBTL1 block,BAZ2B inh
CCCCCCCCCc1nc2sc3c(c2c(=O)n1NC(=O)c1ccccc1[N+](=O)[O-])CC(C)(C)OC3,-1%,71µM*,?,-13%,-36%
CCOC(=O)CSc1nc2c(sc(=S)n2-c2ccccc2OC)c(=O)n1Cc1ccco1,-13%,45µM*,-33%,-6%,-37%
Clc1ccc(-c2nnc3sc(-c4ccccn4)nn23)cc1,·,-7%[2.33 µM],·,2%,12%
COc1ccc(NC(=O)C2=C(C)Nc3nc(SCc4ccc(C)cc4C)nn3C2c2cccc(OC)c2OC)cc1 (centres undefined),20%,5%[59 µM],5%,·,-12%
CC1CCN(S(=O)(=O)c2ccc3nc(NCc4ccc(N(C)C)cc4)ccc3c2)CC1,?,10µM*,14µM*,·,35µM*
Cc1ccc2c(c1)c1c(c(=O)n(-c3cccc(Cl)c3)c(=O)n1CC(=O)Nc1c(C)cccc1C)n2C,-4%,10%[59 µM],-13%,·,-13%
C=CCOc1cccc(C(=O)N2CCCC(Nc3ccc4c(c3)OCCO4)C2)c1 (centres undefined),-13%,?,?,·,45µM*
CC1=C(/C=C/C(C)=C/C=C/C(C)=C\C(=O)O)C(C)(C)CCC1,28%,12%[12.7 µM],-29%,·,·
